# According to publication PMC4552634, “A New Set of Chemical Starting Points with Plasmodium falciparum Transmission-Blocking Potential for Antimalarial Drug Discovery” (PLoS ONE, 2015):
# Like-named read-outs stand apart in the source and are kept apart here. In all, about 13,000 compounds went through this assay and about 3,200 (25%) showed an effect of 50% or more. Some of the results follow.
# Test system: P. falciparum stage V gametocytes
# Parameters: BacTiter-Glo ATP luminescence viability of purified stage V gametocytes in 384-well plates, per cent inhibition versus DMSO
# Conditions: 48 h, 5 µM, inhibitor
Structure (SMILES),% Inhibition [%],% Inhibition (% Inhibition) [%]
COc1ccc2c(c1)CCN(CCN1CCC(CNC(=O)c3ccc(-c4ccc(C#N)cc4)cc3)CC1)C2 [TCMDC-138881],-33.61,
c1ccc(CNCc2cccc(-c3cccc(-c4nc5ccccc5[nH]4)c3)c2)cc1 [TCMDC-132698],-20.89,
NC(=O)c1ccc2[nH]cc(C3CCN(CC4CCC(NC(=O)/C=C/c5ccc(Cl)c(Cl)c5)CC4)CC3)c2c1 (stereo not drawn) [TCMDC-139886],,70.38
Cc1cccc(-c2c(C)nc(N)nc2N)c1 [TCMDC-138072],4.683,
O=C(/C=C/c1ccc(Cl)c(Cl)c1)NC1CCC(CN2CCC(c3c[nH]c4cc(C(F)(F)F)ccc34)CC2)CC1 (stereo not drawn) [TCMDC-139868],,4.839
COc1ccc(CNCC2CCC(CNCCc3ccccc3)CC2)cc1Cl (stereo not drawn) [TCMDC-140364],-22.08,
O=C(C=Cc1ccc(F)c(Br)c1)NC1CCC(CN2CCC(c3c[nH]c4ccccc34)CC2)CC1 (stereo not drawn) [TCMDC-139908],,99.67
O=C(/C=C/c1ccc(Cl)cc1)NC1CCC(CN2CCC(c3c[nH]c4ccccc34)CC2)CC1 (stereo not drawn) [TCMDC-139716],,101.2
Cc1[nH]c(C)c(-c2ccc(S(=O)(=O)c3ccc(Cl)cc3)cc2)c(=O)c1Br [TCMDC-137414],77.4,
Cc1[nH]c2ccccc2c1C1=CCN(CCN2CCOc3c(Br)cccc3C2=O)CC1 [TCMDC-140965],-7.337,
CN(C)CCNC(=O)c1csc(Nc2ccc(Cl)c(Cl)c2)n1 [TCMDC-123722],-60.24,
N#Cc1c(Cl)cccc1Oc1ccc(S(=O)(=O)NC2CCC(CN3CCC(c4c[nH]c5ccccc45)CC3)CC2)cc1 (stereo not drawn) [TCMDC-140167],,10.9
O=C(/C=C/c1ccc([N+](=O)[O-])cc1)NC1CCC(CN2CCC(c3c[nH]c4ccccc34)CC2)CC1 (stereo not drawn) [TCMDC-139934],,72.83
O=C(NCc1cccc(F)c1)Nc1ccc(-c2ccc(-c3nc4ccc(C(F)(F)F)cc4[nH]3)cc2)cc1 [TCMDC-133287],-9.31,
CCOC(=O)c1ccc(OCCCCCCOc2ccc(Br)cc2)cc1 [TCMDC-131409],4.056,
O=C(Nc1ccc(C(F)(F)F)cc1)c1cccc(S(=O)(=O)NC2CCN(Cc3ccccc3)C2)c1 (stereo not drawn) [TCMDC-132484],-13.38,
CC(C)c1ccc(O)cc1Nc1ccnc2ccc(C(F)(F)F)cc12 [TCMDC-138278],-32.37,
O=C(Nc1ccccc1O)c1ccc(Oc2cccc(C(=O)Nc3ccccc3O)c2)cc1 [TCMDC-125220],-89.02,
Nc1cc(C=Cc2ccc(O)cc2)nc2ccccc12 [TCMDC-138973],-27.13,
Cc1cccc2[nH]cc(C3CCN(CC4CCC(NC(=O)/C=C/c5ccc(Cl)c(Cl)c5)CC4)CC3)c12 (stereo not drawn) [TCMDC-140137],108,

Structure (SMILES),% Inhibition [%],% Inhibition (% Inhibition) [%]
COc1ccc2nccc([C@@H](O)CN3CCC(NC(=O)/C=C/c4ccc5cc(C)[nH]c5c4)CC3)c2c1 [TCMDC-141041],-19.17,
Cc1ccc2[nH]cc(C3CCN(CC4CCC(NC(=O)/C=C/c5ccc(Cl)c(Cl)c5)CC4)CC3)c2c1 (stereo not drawn) [TCMDC-139629],,74.07
COc1ccc2nccc([C@@H](O)CN3CCC(NC(=O)C(c4cc5ccccc5o4)N4CCN(c5ccccc5OC)CC4)CC3)c2c1 (stereo partly drawn) [TCMDC-140991],13.75,
O=C(Nc1ccc(O)c(-c2nc3ccccc3[nH]2)c1)c1ccc([N+](=O)[O-])cc1 [TCMDC-124222],-7.746,
O=C(/C=C/c1ccc(Cl)c(Cl)c1)NC1CCC(CN2CCC(c3c[nH]c4cc(C(F)(F)F)ccc34)CC2)CC1 (stereo not drawn) [TCMDC-139869],,50.13
CN1CCN(CCCN(Cc2ccc(-c3cccc(CNC4CCCC4)c3)cc2)C(=O)/C=C/c2ccccc2)CC1 [TCMDC-140547],114.1,
O=C(/C=C/c1ccc(Cl)cc1)NC1CCC(CN2CCC(c3c[nH]c4ccccc34)CC2)CC1 (stereo not drawn) [TCMDC-139701],,108.5
Cc1ccc2[nH]cc(C3CCN(CC4CCC(NC(=O)/C=C/c5ccc(Cl)c(Cl)c5)CC4)CC3)c2c1 (stereo not drawn) [TCMDC-139630],,-23.48
COc1cccc(C(=O)Nc2nc3c(s2)CCN(Cc2ccccc2N2CCNCC2)CC3)c1.O=C(O)C(F)(F)F [TCMDC-134190],63.98,
Cc1ccc2nc(C)n(C3CCN(C(=O)Cc4ccccc4C)CC3)c2c1 [TCMDC-124795],76.45,
CC1(C)N=C(N)N=C(N)N1OCCCOc1cccc(C(=O)O)c1 [TCMDC-124025],22.26,
CC(=O)Nc1ccc2[nH]cc(C3CCN(CCC4CCN(C(=O)/C=C/c5ccc(Cl)c(Cl)c5)CC4)CC3)c2n1 [TCMDC-140113],-31.57,
O=C(C=Cc1ccc(F)c(Br)c1)NC1CCC(CN2CCC(c3c[nH]c4ccccc34)CC2)CC1 (stereo not drawn) [TCMDC-139919],,-60.64
CCc1nc(N)nc(N)c1-c1ccc2c(c1)CCCC2 [TCMDC-137366],1.403,
Cc1cc(N(C)CCCN2CCCCC2)nc(Nc2ccc(Cl)cc2)n1 [TCMDC-137485],86.59,
CCOc1ccc(-n2nc3c(Cl)nnc(-c4ccccc4)c3c2-c2ccccc2)cc1 [TCMDC-123899],-2.574,
COc1nc(N)ncc1C(=O)NC1CN2CCC1CC2 (stereo not drawn) [TCMDC-131574],17.61,
Cc1ccccc1OCCCN1CCN(CC(c2ccc(F)cc2)N2CCN(C(C)C)CC2)CC1 (stereo not drawn) [TCMDC-135492],-21.14,
COc1cccc(CNC(=O)c2cccc(-c3cccc(CN4CCC(N5CCCC5)CC4)c3)n2)c1 [TCMDC-134417],25.8,
COc1ccc2nc(-c3ccc(F)cc3)cc([C@@H](O)[C@@H]3C[C@@H]4CCN3CC4C=NO)c2c1 (stereo partly drawn) [TCMDC-141395],28.31,

Structure (SMILES),% Inhibition [%],% Inhibition (% Inhibition) [%]
CCOc1ccc(C(=O)Nc2cc(Br)c3c(c2)CNCC3)cc1Cl [TCMDC-139730],27.05,
CN1CCN(c2ccnc3ccc(NC(=O)Nc4cccc(C#N)c4)cc23)CC1 [TCMDC-139323],13.5,
CC(=O)Nc1ccc2[nH]cc(C3CCN(CC4CCC(NC(=O)/C=C/c5ccc(Cl)c(Cl)c5)CC4)CC3)c2c1 (stereo not drawn) [TCMDC-139852],,29.73
COc1ccc2nccc([C@@H](O)CN3CCC(NCc4ccc5scnc5c4)CC3)c2c1 [TCMDC-141081],9.68,
O=C(/C=C/c1ccc(Cl)c(Cl)c1)NCCCCCN1[C@@H]2CC[C@H]1CC(c1c[nH]c3ccc(O)cc13)C2 (stereo partly drawn) [TCMDC-139295],,11.46
CC(=O)Nc1ccc2[nH]cc(C3CCN(CC4CCC(NC(=O)/C=C/c5ccc(Cl)c(Cl)c5)CC4)CC3)c2c1 (stereo not drawn) [TCMDC-139851],,9.174
O=C(/C=C/c1ccc([N+](=O)[O-])cc1)NC1CCC(CN2CCC(c3c[nH]c4ccccc34)CC2)CC1 (stereo not drawn) [TCMDC-139950],,23.65
CCOC(=O)c1ccc(OCCOc2ccccc2)cc1 [TCMDC-125533],1.604,
Cc1ccc(C)c(NC(=O)NCCNc2ccnc(Nc3ccc(F)cc3)n2)c1 [TCMDC-133638],7.929,
COc1ccc2ncc(F)c(NC(=O)C3CCC(NCc4cc5c(F)cccc5[nH]4)CC3)c2n1 (stereo not drawn) [TCMDC-136354],-14.12,
Cc1cccc2[nH]c(-c3cccc(-c4ccc(NC(=O)C(=O)c5cccn5C)cc4)c3)nc12 [TCMDC-136909],70.67,
O=C(Nc1ccc(Cl)c(Cl)c1)N(Cc1ccccc1Br)C1CCNCC1 [TCMDC-141401],32.46,
Cc1ccc(-c2csc(C)n2)c(C)c1 [TCMDC-125751],2.132,
Cc1ccc(Cn2nc(N3CCNCC3)ccc2=O)cc1NC(=O)Nc1ccc(-c2ccccc2)cc1 [TCMDC-132580],107.8,
Cc1cccc(C(=O)Nc2ccnc(N3CCC(N(C)Cc4ccccc4)CC3)c2)c1 [TCMDC-135001],-20.99,
CCN(CC)CCN(Cc1ccc(-c2ccc(Cl)s2)cc1)C(=O)Cn1c(CCc2cccc(F)c2F)nc(=O)c2ccccc21 [TCMDC-141229],28.5,
NC(=O)c1ccc2[nH]cc(C3CCN(CC4CCC(NC(=O)/C=C/c5ccc(Cl)c(Cl)c5)CC4)CC3)c2c1 (stereo not drawn) [TCMDC-139885],,5.306
CN1CCN(Cc2nc(-c3ccc4c(Nc5ccc(F)c(O)c5)ccnc4c3)cs2)CC1 [TCMDC-138439],95.29,
COc1ccc(NC(=O)[C@H](CC(C)C)Nc2cc(C)nc(NCCc3cccs3)n2)cc1 [TCMDC-134875],-27.08,
CC(=O)c1cccc(NC(=O)NC2CCN(CCCCCNC(=O)/C=C/c3ccc(Cl)c(Cl)c3)CC2)c1 [TCMDC-135716],-43.54,
